RORg inh: blocks mouse ROR gamma transcriptional activity | Drosophila S2 Gal4-RORgamma UAS-luciferase reporter, 20 h | Potency, µM (highest dose often 53.6 µM), actives largely listed as inhibitors | 5.4% of 310,000 active | AID 2551; note: nearly all actives have a fitted effect of over 60% in size
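Stably transfected Drosophila Schneider cells are the test system, with ROR gamma fused to Gal4 and luciferase under UAS control; luminescence is read after 20 hr of 700 uM copper sulfate induction at ambient temperature.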
PLK1 PBD block: inhibitors of human PLK1 polo-box domain binding. 2.8% of 360,000 active. Potency, µM, most hits filed as inhibitors. P53350. Plk1 PBD binding of FITC phosphopeptide, fluorescence polarization; note: series mostly up to about 57 µM; nearly all actives have a fitted effect of over 65% in size
Target sequence (P53350 whole entry, looked up, the tested form may be a part): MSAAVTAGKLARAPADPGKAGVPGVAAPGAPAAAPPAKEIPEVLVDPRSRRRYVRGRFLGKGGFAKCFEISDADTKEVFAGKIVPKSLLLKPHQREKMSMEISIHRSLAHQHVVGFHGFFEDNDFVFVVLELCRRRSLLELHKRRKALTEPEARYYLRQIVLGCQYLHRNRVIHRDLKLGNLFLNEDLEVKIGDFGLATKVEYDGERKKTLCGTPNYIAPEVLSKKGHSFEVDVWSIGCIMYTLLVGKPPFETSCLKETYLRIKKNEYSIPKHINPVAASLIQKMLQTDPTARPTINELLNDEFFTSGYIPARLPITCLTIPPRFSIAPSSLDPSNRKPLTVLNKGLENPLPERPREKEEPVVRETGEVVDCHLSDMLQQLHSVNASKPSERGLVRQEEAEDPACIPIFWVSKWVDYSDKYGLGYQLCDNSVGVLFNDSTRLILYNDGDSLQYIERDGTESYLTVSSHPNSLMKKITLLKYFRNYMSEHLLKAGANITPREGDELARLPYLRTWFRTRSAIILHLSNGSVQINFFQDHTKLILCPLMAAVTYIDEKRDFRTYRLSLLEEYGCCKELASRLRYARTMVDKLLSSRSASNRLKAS
ALDH1A1 inh: ALDH1A1 (human) enzyme inhibition | Potency, µM (titrated, usually from 75.3 µM), usual class: inhibitors | Purified ALDH1A1, NADH fluorescence, propionaldehyde substrate | 7.3% of 220,000 active; active = well fitted inhibition curve with a large enough effect, not every such curve was filed as active; inconclusive = small, poorly fitted or top-dose-only effect, or another doubt; inactive = no such curve, though single readings can be large or run the other way
Sfp inh: Sfp phosphopantetheinyl transferase inhibition; Biochemical Sfp PPTase activity, qHTS; Potency, µM, most hits filed as inhibitors; 3.5% of 310,000 active;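 note: the enzyme is Sfp with the accession as filed and its product quenches rhodamine fluorescence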
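Fluorescence-quenching assay with 15 nM Sfp, 5 uM rhodamine-CoA and 12.5 uM BHQ-2-labelled ybbR peptide in pH 7.6 Hepes/MgCl2 buffer. Enzyme was pre-incubated with compound for 15 min at room temperature. Rate was taken from the 30-min fluorescence change (525/598 nm).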
Gal4-VP16 FLuc: Gal4-VP16 reporter inhibition counter-screen; Drosophila S2 Gal4-VP16 UAS-luciferase, luminescence, 20 h; Potency, µM (titrated, usually from 53.6 µM), most hits filed as inhibitors; 3.5% of 310,000 active; AID 2546;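 note: Gal4-VP16 expression switched on by copper sulfate through the metallothionein promoter; nearly all actives have a fitted effect of over 50% in size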
A number is an active result; – = inactive; ? = inconclusive; · = no result shown; [ ] = remark or other dose. A selection: hits, their analogues and other compounds. The true share with any hit is near 12%. Unless noted, calls come from the whole dose curve; as a rule, active = well fitted curve in the direction sought with a large enough effect; inconclusive = small, poorly fitted or top-dose-only effect, or another doubt; inactive = no such curve, though single readings can be large; an effect the other way counts as inactive or inconclusive.

SMILES	RORg inh	PLK1 PBD block	ALDH1A1 inh	Sfp inh	Gal4-VP16 FLuc
Cc1[nH]n(-c2ccccc2)c(=O)c1C=NCc1ccncc1	–	–	·	–	–
COc1ccccc1N=C1SCC(=O)N1Cc1ccco1	–	–	·	–	–
Cc1cc(C)c2c(c1)OC(=O)CC2c1ccccc1C (stereo not given)	–	27µM	–	?	–
O=C(NCCNC(=O)c1ccc(-c2cc(Cl)ccc2Cl)o1)c1cnccn1	·	–	·	·	·
O=C(NCC1(N2CCCCC2)CCCCC1)c1cccc(S(=O)(=O)Nc2ccc(F)cc2)c1	·	–	·	·	·
Cc1cc(S(=O)(=O)NCC(=O)O)ccc1F	–	21µM	–	–	–[0.365 µM]
CC(C)C[C@@H](CN1CCC[C@@H]1CN1C(=S)NC[C@@H]1Cc1ccc(O)cc1)N1C[C@H](Cc2ccc(O)cc2)N(CC2CCCCC2)C1=S	·	–	·	·	·
CC(=O)c1ccc(-c2nc3ccccc3n2C)o1	–	–	?	40µM	–
COc1ccc(OC)c2[nH]c(C(=O)N/N=C/c3ccccc3O)cc12	4µM	–	·	–	5µM
Cc1cc(C)nc(Nc2nc(C(N)Cc3ccccc3)cs2)n1 (stereo not given)	·	–	·	·	·
O=C(NCCc1ccccc1)c1ccco1	–	–	–	–	–
COc1ccc(C(=O)NC(=S)NCCO)cc1Br	0.79µM	–	?	?	1.1µM
CC1CCN(CC(=O)Nc2cc(C(F)(F)F)ccc2Cl)CC1	?	–	–	–	–
O=C(Cc1ccc(NC(=O)C2CCN(C(=O)CCc3ccccc3)CC2)cc1)Nc1ccc(C(=O)N2CCOCC2)cc1	·	–	·	·	·
CCOC(=O)[C@]12CCCC=C1N(CCC1=CCCCC1)C(=O)[C@H](CC(=O)N1CCC(c3ccccc3)CC1)C2	·	–	·	·	·
Cc1ccc(C(=O)N2CCN(c3ncnc4c(-c5ccccc5)nsc34)CC2)cc1	–	·	?	–	–
CNC(=S)Nc1ccc(OCc2ccccc2)cc1	4µM	–	32µM	–	?
COc1cccc([C@@H]2Oc3ccc(OC)cc3/C(=N/O[C@@H](C)c3cc(-c4c(C)cc(C)cc4C)no3)[C@@H]2O)c1	–[10 µM]	·	–[13.5 µM]	–	–[10 µM]
CCn1c(-c2ccccc2SC)n[nH]c1=S	14µM	–	–	–	–
COc1ccc(/C=C2/NC(=O)CNC2=O)cc1	–	–	·	–	–
CN=C1S/C(=C\c2ccc(N3CCOCC3)c(F)c2)C(=O)N1C	?	–	–	–	–
CCCCCCOc1ccc(/C(C)=N/NC2=NCCN2)cc1	?	–	·	56.2µM	–
Cn1c(=O)c(C(=O)NCc2ccccc2Cl)c(O)c2ccccc21	–[1.91 µM]	–	·	–	–
Brc1ccc(-c2nn3c(-c4ccco4)nnc3s2)o1	–	?	?	20µM	–
O=C(Cc1ccccc1)Nc1ccc(Br)c(Cl)c1	?	–	15.8µM	?	?
SMILES	RORg inh	PLK1 PBD block	ALDH1A1 inh	Sfp inh	Gal4-VP16 FLuc
Cc1[nH]n(-c2ccccc2)c(=O)c1N=Nc1ccccc1C(=O)N1CCOCC1	?	–	–	–	–
CCNC(=S)Nc1ccc(Cl)cc1Cl	11.2µM	–	–	–	–
O=C(ONC1=NCCCCC1)c1cccc([N+](=O)[O-])c1	7.08µM	–	–	–	–
Nc1nonc1-n1nnc(C(=O)N/N=C/c2ccc(F)cc2)c1-c1ccc2c(c1)OCO2	?	–	·	–	–
C=CCN1c2ccccc2[C@]23C[C@@H](C(=O)OC)N(C(=O)COCc4ccccc4)C2=NC(C(=O)OC)=C(C(=O)OC)[C@H]13	·	·	–[13.5 µM]	?	·
CCCC(=O)N1CCCC(c2nc(-c3cccs3)no2)C1 (stereo not given)	?	30µM	–	–	–
[Cu].[NH-][C@H](CC(=O)O)C(=O)O.[NH-][C@H](CC(=O)O)C(=O)O	·	·	–[13.5 µM]	·	·
Fc1ccccc1OCCSc1nnnn1-c1ccccc1	–[0.365 µM]	–	1.9µM	–	·
N#Cc1cn(-c2ccccc2)nc1-c1ccccc1	–	–	–	–	–
Cc1ccc(-n2c(C3CC3c3ccc(Cl)cc3)n[nH]c2=S)cc1 (stereo not given)	2.8µM	–	–	–	5.6µM
COc1ccc(C2CC(c3cccs3)=NN2C(=O)CCCC(=O)O)cc1OC (stereo not given)	·	–	·	·	·
CN(CC(=O)Nc1n[nH]c(=S)s1)S(=O)(=O)c1cccc2cccnc12	–	30µM	·	40µM	–
Cn1c(=O)c2c(nc(SCc3cccnc3)n2Cc2ccccc2)n(C)c1=O	–	–	22µM	79µM	–
COc1cc(C(=O)NC(=S)NC(C)C)cc(OC)c1OC	7.9µM	–	?	–	?
CCOC(=O)c1nc(S(C)(=O)=O)ncc1N1CCOCC1	–	–	–	–	–
CCNc1c(C(=O)O)ccc2c1C(=O)c1ccccc1C2=O	?	–	–	–	12.6µM
C=CCNC(=S)Nc1cc(C)ccn1	1µM	–	?	–	4µM
Cc1cc(C(=O)Nc2cccc(C(=O)O)c2)oc1C	6.3µM	–	–	–	?
CC(C)(C)NS(=O)(=O)c1ccc(CCC(=O)Nc2ccc3c(c2)OCO3)cc1	–	–	0.18µM	–	–
COc1cc2ccc(C(=O)O)cc2cc1OC	·	–	·	·	·
CCOC(=O)c1c(NC(C)=O)sc2c(O)c(Br)cc(Br)c12	–	–	?	35µM	–
CC(C)NC(=S)N/N=C1\CCCCc2ccccc21	0.79µM	–	?	–	2µM
NC(=S)N/N=C/c1ccc(-c2cc(Cl)cc(Cl)c2)o1	1.26µM	–	?	50.1µM	3.98µM
O=C(O)CC1(CC(=O)Nc2ccc3c(c2)C(=O)OC3)CCCCC1	–	–	·	–	–
CC(=O)/C(=N\Nc1cccc(Cl)c1)Sc1cccc2cccnc12	3.2µM	–	–	–	?
SMILES	RORg inh	PLK1 PBD block	ALDH1A1 inh	Sfp inh	Gal4-VP16 FLuc
CCn1nnnc1SCC(=O)c1cc(OC)ccc1OC	–	–	14.1µM	–	–
COc1cccc2cc(-c3nc4ccccc4[nH]3)c(=O)oc12	–[1.91 µM]	–	·	–	–
CC(C)NC(=O)CN1C(=O)c2cccc3cccc1c23	?	–	·	–	–
COC(=O)C(=C/C(C)=C/c1cccs1)C(=O)OC	?	19µM	–	–	–
COc1ccc(Cl)cc1NC(=O)C1CCN(C(=O)C2CC(=O)N(c3ccc(C)cc3)C2)CC1 (stereo not given)	–	–	·	–	–
CC(C)C[C@H]1CN(CCCC[C@@H]2CNC(=O)C(=O)N2CC2CCCCC2)C(=O)C(=O)N1CCc1ccc(O)cc1	·	–	·	·	·
Cc1cccc(N2CCN(C(=O)c3ccc4nccnc4c3)CC2C)c1 (stereo not given)	·	–	·	·	·
O=C(CN1C2=NCCN2c2ccccc21)C12CC3CC(CC(C3)C1)C2	16µM	–	–	–	–
O=C(CN(Cc1ccc2c(c1)OCO2)C(=O)CNC(=O)c1ccco1)NC1CCCCC1	–	–	22µM	–	–

Compound activity (PubChem)
